Screens deposited in PubChem by several laboratories.
Anthrax LF prot: blocks Bacillus anthracis lethal factor protease; multiplex microsphere protease cleavage assay, LF; inhibition, % at 10 µM; actives 0.12% (n = 360,000); AID 588501; also: plate controls were buffer without enzyme for full effect and enzyme alone for no effect
Target sequence (P15917 whole entry, looked up): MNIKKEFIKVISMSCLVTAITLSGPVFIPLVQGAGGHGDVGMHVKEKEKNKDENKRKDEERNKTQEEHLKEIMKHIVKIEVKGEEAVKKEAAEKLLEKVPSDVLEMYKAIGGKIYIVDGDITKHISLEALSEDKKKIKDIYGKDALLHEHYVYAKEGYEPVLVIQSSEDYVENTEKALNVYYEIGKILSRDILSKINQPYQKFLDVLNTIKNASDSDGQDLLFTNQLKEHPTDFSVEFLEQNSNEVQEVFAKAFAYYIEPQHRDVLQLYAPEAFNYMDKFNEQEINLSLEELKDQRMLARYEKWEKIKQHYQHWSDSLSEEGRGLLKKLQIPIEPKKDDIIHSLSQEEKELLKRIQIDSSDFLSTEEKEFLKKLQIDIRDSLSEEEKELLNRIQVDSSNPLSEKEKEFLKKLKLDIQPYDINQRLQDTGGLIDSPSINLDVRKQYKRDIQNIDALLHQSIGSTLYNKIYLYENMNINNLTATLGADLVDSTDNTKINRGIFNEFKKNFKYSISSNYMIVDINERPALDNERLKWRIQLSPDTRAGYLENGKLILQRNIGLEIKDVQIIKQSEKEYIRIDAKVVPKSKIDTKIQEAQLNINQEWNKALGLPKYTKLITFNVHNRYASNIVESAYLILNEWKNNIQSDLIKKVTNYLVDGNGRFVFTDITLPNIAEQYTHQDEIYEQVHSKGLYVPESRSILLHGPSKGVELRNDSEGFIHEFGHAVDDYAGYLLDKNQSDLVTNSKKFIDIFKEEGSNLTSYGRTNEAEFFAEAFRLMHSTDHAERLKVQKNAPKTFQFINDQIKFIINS
Autofluor counter: counter-screen for toxin protease inhibitors: compound fluorescence; fluorescence intensity (test concentration not listed); compound autofluorescence counterscreen, microsphere flow cytometry; active compounds read high; AID 624483; actives 3.1% (n = 360,000); in the data active = fluorescence intensity above about 16000; inconclusive = no clear call, values can overlap the other calls
BoNT A protease: BoNT A light chain protease inhibition; multiplex microsphere protease substrate cleavage, flow cytometry; inhibition, % at 10 µM; actives 0.17% (n = 360,000); AID 588499; also: plate controls were buffer without enzyme for full effect and enzyme alone for no effect
MazEF act: increases E. coli MazEF RNase cleavage of RNA | P0AE70 | FAM/BHQ RNA-DNA oligo cleavage fluorescence, 5 h | activation, % at 20 µM | actives 0.32% (n = 350,000); in the data active = activation above about 50%
BoNT-F LC inh: BoNT F light chain protease inhibition | actives 0.22% (n = 360,000) | AID 588497 | Multiplex microsphere protease cleavage assay, flow cytometry | inhibition, % at 10 µM; in the data active = inhibition above about 35%, passing the limit was not always enough; inconclusive = no clear call, values can overlap the other calls; also: plate controls were buffer without enzyme for full effect and enzyme alone for no effect
DUSP3 inh: inhibitors of human VHR1 phosphatase (DUSP3) | inhibition, % at 13.3 µM | actives 0.52% (n = 290,000) | P51452 | recombinant VHR phosphatase, pNPP absorbance; in the data active = inhibition above about 50%
* marks the source's active call; other numbers are inactive results. A selection: hits, their analogues and other compounds. The true share with any hit is near 4%. Rule as the data show it, unless noted: active = inhibition above about 30%; inconclusive = no clear call, values can overlap the other calls; inactive = below that.

How did CCc1c(O)nc(SCC(=O)Nc2ccc(OC)cc2)n(C2CCCCC2)c1=O do in these assays?
Anthrax LF prot: -1; Autofluor counter: 24511*; BoNT A protease: -3; MazEF act: 0; BoNT-F LC inh: -4; DUSP3 inh: -8

How did CC(C)(C)S(=O)(=O)c1cnc2c(-c3ccc(F)cc3)cnn2c1N do in these assays?
Anthrax LF prot: 1; Autofluor counter: 21191*; BoNT A protease: inconclusive; MazEF act: 40; BoNT-F LC inh: -1; DUSP3 inh: 10

How did O=C(Nc1ccc(S(=O)(=O)N2CCCCCC2)cc1)c1ccc(Br)o1 do in these assays?
Anthrax LF prot: -1; Autofluor counter: 21567*; BoNT A protease: -2; MazEF act: 2; BoNT-F LC inh: -5; DUSP3 inh: 19

Results for Cn1c(SCC(N)=O)nnc1-c1ccc(S(=O)(=O)N2CCCC2)cc1 ?
Anthrax LF prot: 0; Autofluor counter: 3498; BoNT A protease: 0; MazEF act: 5; BoNT-F LC inh: -9; DUSP3 inh: -9

How did COc1ccc(C(=O)Nc2ccc(CN3CCCCC3)cc2)cc1 do in these assays?
Anthrax LF prot: -4; Autofluor counter: 4030; BoNT A protease: 0; MazEF act: 5; BoNT-F LC inh: 0; DUSP3 inh: -6

Results for CC(C)Oc1cccc(-c2cc(C(=O)N3CCN(c4ncccn4)CC3)c3ccccc3n2)c1 ?
Anthrax LF prot: -3; Autofluor counter: 23367*; BoNT A protease: inconclusive; BoNT-F LC inh: -3; DUSP3 inh: 43

Results for O=C(CCc1nc2cccnc2n1Cc1ccccc1)NCCc1ccc(Cl)cc1 ?
Anthrax LF prot: -8; Autofluor counter: 4169; BoNT A protease: -1; MazEF act: -1; BoNT-F LC inh: 16; DUSP3 inh: 18

How did O=C(N/N=C/c1ccc(O)cc1)c1cc[n+](Cc2ccccc2)cc1 do in these assays?
Anthrax LF prot: 0; Autofluor counter: 1989; BoNT A protease: 1; MazEF act: 4; BoNT-F LC inh: -10; DUSP3 inh: -9

What do the screens show for `COc1cc(NC(=O)CCc2nnc3ccc(N4CCN(C)CC4)nn23)cc(OC)c1`?
Anthrax LF prot: -1; Autofluor counter: 5050; BoNT A protease: 1; MazEF act: 6; BoNT-F LC inh: 0; DUSP3 inh: 52*

Results for Cn1c(NCc2ccco2)nc2ccccc21 ?
Anthrax LF prot: -3; Autofluor counter: 17845*; BoNT A protease: inconclusive; MazEF act: -2; BoNT-F LC inh: 12; DUSP3 inh: -5

Results for Cc1ccc(C(=O)Nc2ncc(Cc3ccccc3)s2)o1 ?
Anthrax LF prot: -1; Autofluor counter: 24322*; BoNT A protease: -1; MazEF act: 1; BoNT-F LC inh: -3; DUSP3 inh: 19

How did O=C(NC12CC3CC(CC(C3)C1)C2)c1cccnc1 do in these assays?
Anthrax LF prot: 0; Autofluor counter: 10972; BoNT A protease: 0; MazEF act: 2; BoNT-F LC inh: -1; DUSP3 inh: -8

Results for O=c1oc2ccccc2cc1-c1nc2ccccc2o1 ?
Anthrax LF prot: 0; Autofluor counter: 8144; BoNT A protease: 0; MazEF act: 1; BoNT-F LC inh: 0; DUSP3 inh: 16

How did C=CCN(CC=C)S(=O)(=O)c1ccc(NC(=O)COc2ccccc2OC)cc1 do in these assays?
Anthrax LF prot: -1; Autofluor counter: 4771; BoNT A protease: 0; MazEF act: -9; BoNT-F LC inh: 6; DUSP3 inh: 20

How did CSCCC(NC(=O)c1ccccc1)C(=O)NCc1ccc(S(N)(=O)=O)cc1 (stereo not given) do in these assays?
Anthrax LF prot: -1; Autofluor counter: 3958; BoNT A protease: -3; MazEF act: 4; BoNT-F LC inh: -45; DUSP3 inh: -7

What do the screens show for `Fc1ccc(-c2ccc3nccn3c2)cc1Cl`?
Anthrax LF prot: 9; Autofluor counter: 3708; BoNT A protease: 1; BoNT-F LC inh: 11

What do the screens show for `O=c1[nH]c2ccccc2n1C1=CCNCC1`?
Anthrax LF prot: 5; Autofluor counter: 3262; BoNT A protease: -5; MazEF act: 6; BoNT-F LC inh: -25; DUSP3 inh: 52*

How did CC1CCCC(C)N1C(=O)C1CC(c2ccc(F)cc2)=NO1 (stereo not given) do in these assays?
Anthrax LF prot: 0; Autofluor counter: 17330*; BoNT A protease: -3; MazEF act: 6; BoNT-F LC inh: -4; DUSP3 inh: 31

What do the screens show for `COc1ccc(-c2cc(C(F)(F)F)c3c(N)c(C(=O)NCCSC)sc3n2)cc1`?
Anthrax LF prot: -14; Autofluor counter: 6679; BoNT A protease: -5; MazEF act: 618*; BoNT-F LC inh: inconclusive; DUSP3 inh: 54*

What do the screens show for `CCOc1c(Cl)cc(C(=O)Nc2ccccc2C(=O)O)cc1Cl`?
Anthrax LF prot: -3; Autofluor counter: 19009*; BoNT A protease: inconclusive; MazEF act: -5; BoNT-F LC inh: 2; DUSP3 inh: 6

How did O=S(=O)(c1cc(Cl)ccc1Br)N1CCCCC1 do in these assays?
Anthrax LF prot: -6; Autofluor counter: 21533*; BoNT A protease: 4; MazEF act: 1; BoNT-F LC inh: 4; DUSP3 inh: -12

What do the screens show for `CCOc1ccccc1N1CCN(Cc2cccc(OC)c2OC)CC1`?
Anthrax LF prot: 0; Autofluor counter: 16205*; BoNT A protease: 0; MazEF act: 5; BoNT-F LC inh: -3; DUSP3 inh: 3

How did c1ccc(CN2CCN(C3=Nc4cccc5cccc3c45)CC2)cc1 do in these assays?
Anthrax LF prot: -2; Autofluor counter: 3717; BoNT A protease: 2; MazEF act: -20; BoNT-F LC inh: 12; DUSP3 inh: 3

What do the screens show for `N#CC1(Cc2ccccc2Cl)c2ccccc2C=CN1C(=O)c1ccccc1` (stereo not given)?
Anthrax LF prot: -4; Autofluor counter: 3428; BoNT A protease: 0; MazEF act: -3; BoNT-F LC inh: -4; DUSP3 inh: -4

What do the screens show for `O=c1c2ccccc2nc(-c2ccco2)n1-c1nccs1`?
Anthrax LF prot: -9; Autofluor counter: 4143; BoNT A protease: 0; MazEF act: 0; BoNT-F LC inh: inconclusive; DUSP3 inh: -2

Results for CN(CCOc1ccccc1)C(=O)c1ccc2c(=O)n3c(nc2c1)CCC3 ?
Anthrax LF prot: -2; Autofluor counter: inconclusive; BoNT A protease: -6; MazEF act: -1; BoNT-F LC inh: 3
